Where a name gives a salt, the structure may show the parent alone.

The test concerns Danio rerio larvae Tg(actc1b:ZsGreen-LC3), 3 dpf. The test can be described thus: LC3 puncta relative area vs vehicle, with NH4Cl (autophagic flux) (log2 fold change); higher = more autophagy. The note with it: 10 µM; treatment time 16 h; NH4Cl: + 100 mM, 4 h. On the procedure: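 Transgenic Tg(actc1b:ZsGreen-map1lc3) zebrafish larvae (2 dpf) were treated for 16 h with Tocris library compounds at 10 µM (n = 12 larvae per compound). Skeletal-muscle LC3 puncta area relative to body area was measured by high-content confocal imaging before and after 4 h of 100 mM NH4Cl (autophagic flux), normalised to vehicle (DMSO), and reported as log2 fold change.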
Turning to `COC(=O)[C@@H](N)CCCNC(=N)N[N+](=O)[O-]` [L-NAME hydrochloride], the “LC3 puncta (log2)” value came to 0.657. Take `C[C@H](N)Cc1cnc[nH]1`: the “LC3 puncta (log2)” value was 0.58.

Regarding `Cc1onc(O)c1CC(N)C(=O)O` (racemic), the “LC3 puncta (log2)” value was 0.2. In the case of `O=C(CCCN1CCC2(CC1)C(=O)N(Cc1cccc(F)c1)CN2c1ccccc1)c1ccc(F)cc1` [3'-Fluorobenzylspiperone maleate], the “LC3 puncta (log2)” value came to 1.38. Turning to `c1ccc(CCCCN2CCC(c3ccccc3)CC2)cc1` [4-PPBP maleate], the “LC3 puncta (log2)” value is 0.486. In the case of `CN1C[C@H](CNC(=O)OCc2ccccc2)C[C@@H]2c3cccc4c3c(cn4C)C[C@H]21` [Metergoline], the “LC3 puncta (log2)” value was 0.408.

In the case of `COc1ccc(C(=O)N2CCCC2=O)cc1` [Aniracetam], the “LC3 puncta (log2)” value was found to be 0.0699. Turning to `Clc1cccc(SC2CCNCC2)n1` [Anpirtoline hydrochloride], the “LC3 puncta (log2)” value worked out at 0.148. As for `CCCN(CCC)[C@@H]1CCc2c(OC)cccc2[C@@H]1C` [(+)-UH 232 maleate], the “LC3 puncta (log2)” value is 0.738. `CCC(Oc1ccc(Cl)cc1)C(=O)OC1C[C@H]2CC[C@@H](C1)N2C` (stereo not given in full) [SM-21 maleate]: the “LC3 puncta (log2)” value came to 0.294. `c1ccc2nc(N3CCNCC3)ccc2c1` [Quipazine dimaleate]: the “LC3 puncta (log2)” value turned out to be 0.278. Take `Cc1[nH]c2ccc(O)cc2c1CCN` [2-Methyl-5-hydroxytryptamine hydrochloride]: the “LC3 puncta (log2)” value came out at 0.337. As for `O=C1NCN(c2ccccc2)C12CCN(CC1COc3ccccc3O1)CC2` (stereo not given) [Spiroxatrine], the “LC3 puncta (log2)” value stood at 0.649. The figure for `CCCN(CCC)C1CCc2ccc(O)cc2C1` (stereo not given) [7-Hydroxy-DPAT hydrobromide] is 0.179; for `c1ccc(CC(c2ccccc2)N2CCCCC2)cc1` (stereo not given) [(?)-1-(1,2-Diphenylethyl)piperidine maleate] it is 0.216; for `O=C1CCCN1CC#CCN1CCCC1` [Oxotremorine sesquifumarate] it is 0.192. With `CCCN(CCC)C1CCc2cccc(O)c2C1` (stereo not given) [8-Hydroxy-DPAT hydrobromide], the “LC3 puncta (log2)” value came to 0.325.

Take `CC(C)[C@@]1(NC(=O)[C@@H]2C[C@@H]3c4cccc5[nH]cc(c45)C[C@H]3N(C)C2)O[C@@]2(O)[C@@H]3CCCN3C(=O)[C@H](Cc3ccccc3)N2C1=O` [Dihydroergocristine mesylate]: the “LC3 puncta (log2)” value came out at 0.198. As to `CC(N)Cc1cnc[nH]1` (stereo not given), the “LC3 puncta (log2)” value came out at 0.293. To `CC(CN)CC(=O)O` (stereo not given) [3-Methyl-GABA] belongs 0.425; to `NC(C(=O)O)c1nn[nH]n1` (racemic) [(RS)-(Tetrazol-5-yl)glycine], 0.357. In the case of `Cc1nc(N)sc1CCN` [Amthamine dihydrobromide], the “LC3 puncta (log2)” value came out at 0.697.

Consider `N=C(N)NN` [Aminoguanidine hydrochloride], for which the “LC3 puncta (log2)” value worked out at 0.662. Turning to `Oc1ccc2c3c1O[C@H]1c4c(c5ccccc5n4Cc4ccccc4)C[C@@]4(O)C(C2)N(CC2CC2)CC[C@]314` [N-Benzylnaltrindole hydrochloride], the “LC3 puncta (log2)” value stood at 0.945. As for `COc1ccc(CNC(=O)/C=C/c2ccc3[nH]cc(CCN(C)C)c3c2)cc1`, the “LC3 puncta (log2)” value amounted to 0.115. In the case of `CC(C(=O)OC1CC2CCC(C1)N2C)c1ccc(Br)cc1` (stereo not given) [PG-9 maleate], the “LC3 puncta (log2)” value was 0.169.

Turning to `CN(C(=O)Cc1ccccc1)C(CN1CCCC1)c1ccccc1` (stereo not given) [N-MPPP Hydrochloride], the “LC3 puncta (log2)” value was 0.566. As to `Fc1ccc(C(OCCN2CCN(C/C=C/c3ccccc3)CC2)c2ccc(F)cc2)cc1`, the “LC3 puncta (log2)” value came out at 0.995. On to `NCC(CS(=O)(=O)O)c1ccc(Cl)cc1` (stereo not given) [Saclofen], for which the “LC3 puncta (log2)” value was -0.0138. As for `NCCc1c[nH]c2ccc(C(N)=O)cc12` [5-Carboxamidotryptamine maleate], the “LC3 puncta (log2)” value was determined as 0.571.

As for `N=C(NCc1ccc(Cl)cc1)SCCCc1c[nH]cn1` [Clobenpropit dihydrobromide], the “LC3 puncta (log2)” value stood at 0.922. The figure for `c1ccc(C2CNCc3ccccc32)cc1` (stereo not given) [4-Phenyl-1,2,3,4-tetrahydroisoquinoline hydrochloride] is 0.39. Take `Cc1onc(O)c1C[C@H](N)C(=O)O`: the “LC3 puncta (log2)” value came out at 0.29. As to `O=c1[nH]oc2c1CCNC2` [THIP hydrochloride], the “LC3 puncta (log2)” value stood at 0.742. Take `OC1CCCCC1N1CCC(c2ccccc2)CC1` (stereo not given) [(?)-Vesamicol hydrochloride]: the “LC3 puncta (log2)” value turned out to be 0.751.

Consider `C=CCN1C[C@H](C)N([C@H](c2ccc(C(=O)N(CC)CC)cc2)c2cccc(OC)c2)C[C@H]1C`, for which the “LC3 puncta (log2)” value amounted to 0.846. To `C=C(C)[C@H]1CN[C@H](C(=O)O)[C@H]1CC(=O)O` [Kainic acid] belongs 0.23. To `CC(=O)NCCc1c[nH]c2ccccc12` [N-Acetyltryptamine] belongs 0.0329; to `CCCN[C@@H]1CCc2c(OC)cccc2[C@@H]1C` [(+)-AJ 76 hydrochloride], 0.353. For `CC[N+](CC)(CCCNC1=CC(=O)C(NCCC[N+](CC)(CC)Cc2ccccc2)=CC1=O)Cc1ccccc1` [Benzoquinonium dibromide], the “LC3 puncta (log2)” value turned out to be 0.386.

The values are drawn from the supplement of paper PMC12532568.
